IL1B secr inh = inhibitors of inflammasome signaling (IL-1 beta secretion); THP-1 LPS/ATP IL-1B secretion, AlphaLISA, 16 h; active compounds read low; activity change, % at 57.5 µM; 360,000 compounds, 4.7% hits; in the data active = activity change below about -50%; inconclusive = mostly about -30% to -49%; also: % is scaled to controls: 0 for no effect and ±100 for the full control effect
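THP-1 cells pretreated 1 hr with compounds (up to 57.5 uM final), then stimulated with LPS (250 ng/mL final) plus ATP (1.25 mM final); secreted IL-1B measured by AlphaLISA after 16 hr, decreased signal indicating inhibition.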
TDP1 inh = inhibitors of human tyrosyl-DNA phosphodiesterase TDP1; Q9NUW8; recombinant TDP1, AlphaScreen DNA substrate cleavage; Potency, µM (highest dose often 130 µM), inactives show at the highest dose activity change, negative = inhibition, most hits filed as inhibitors; 350,000 compounds, 0.28% hits; AID 485290; also: potency is read from the fitted curve at half-maximal effect; % is scaled to controls: 0 for no effect and ±100 for the full control effect; nearly all actives have a fitted effect of over 40% in size
Target sequence (Q9NUW8 whole entry, looked up): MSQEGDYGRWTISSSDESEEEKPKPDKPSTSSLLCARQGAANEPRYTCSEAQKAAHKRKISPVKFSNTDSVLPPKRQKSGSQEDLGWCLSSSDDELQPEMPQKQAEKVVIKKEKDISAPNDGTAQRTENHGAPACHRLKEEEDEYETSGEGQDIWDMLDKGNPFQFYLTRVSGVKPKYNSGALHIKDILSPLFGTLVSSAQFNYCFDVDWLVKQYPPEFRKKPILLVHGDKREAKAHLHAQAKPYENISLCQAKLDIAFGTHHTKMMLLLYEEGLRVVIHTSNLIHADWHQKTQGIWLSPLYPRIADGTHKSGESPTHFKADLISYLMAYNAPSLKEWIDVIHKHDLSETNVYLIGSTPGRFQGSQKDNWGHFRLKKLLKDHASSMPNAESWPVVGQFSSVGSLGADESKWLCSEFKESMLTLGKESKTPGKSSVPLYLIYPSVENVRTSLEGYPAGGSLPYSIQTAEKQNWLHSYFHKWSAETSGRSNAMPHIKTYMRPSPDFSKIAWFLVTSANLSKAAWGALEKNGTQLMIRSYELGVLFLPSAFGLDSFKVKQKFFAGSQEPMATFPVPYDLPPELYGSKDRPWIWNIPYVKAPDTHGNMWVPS
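Recombinant human Tdp1 (E. coli-expressed, 1 nM final) preincubated with compounds 15 min at room temperature, then 5'-biotin/3'-phosphotyrosine-FITC DNA substrate (15 nM final) added for 5 min. AlphaScreen beads (10 ug/ml final) added 10 min; cleavage lowers signal.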
HepG2 tox = counter-screen for TGF-b inhibitors: cytotoxicity in HepG2 cells | HepG2 CAGA-GFP viability, ATP luminescence, 18 h | Potency, µM (top dose mostly 46.1 µM), without a hit: at the highest dose activity change, negative = cytotoxicity, actives largely listed as cytotoxic | 410,000 compounds, 0.76% hits; also: potency is read from the fitted curve at half-maximal effect
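HepG2 CAGA-GFP cells (1000/well, DMEM with 1% FBS) received compound, then TGF-beta at 500 pg/mL final, and were incubated 18 hours at 37 degrees C. Viability was read by CellTiter-Glo luminescence. Media-only wells were set as complete cell-killing and DMSO as no toxicity.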
TGFb inhibitor = blocks TGF-b signaling | HepG2 CAGA-GFP TGF-b/SMAD3 reporter, GFP fluorescence, 18 h; TGF-beta stimulated, 500 pg/mL final | Potency, µM (doses to about 46.1 µM), for the others: at the highest dose activity, negative = inhibition, most hits filed as inhibitors | 410,000 compounds, 1.2% hits; also: potency is read from the fitted curve at half-maximal effect; % is scaled to controls: 0 for no effect and ±100 for the full control effect; nearly all actives have a fitted effect of over 65% in size
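GFP signal (ex488/em500-530) from TGF-beta-stimulated HEPG2 CAGA-GFP cells, 500 pg/mL final, 18 h at 37 degrees C in DMEM plus 1% FBS, normalized to unstimulated and DMSO-stimulated controls.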
TDP1 cell CPT = DT40-hTDP1 cell growth loss with CPT; chicken DT40 Tdp1-/-;hTDP1 cells + 20 nM CPT, ATP luminescence, 48 h; Potency, µM (doses to about 46.2 µM), without a hit: top-dose activity change, negative = growth inhibition, most hits filed as inhibitors; 420,000 compounds, 12% hits; AID 686979; also: potency is read from the fitted curve at half-maximal effect; % is scaled to controls: 0 for no effect and ±100 for the full control effect; nearly all actives have a fitted effect of over 55% in size
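Cell growth measured by CellTiter-Glo luminescence after a minimum 48 h, 37 C compound exposure with 20 nM CPT in Tdp1-knockout DT40 cells stably expressing hTDP1, seeded 400/well; qHTS titration format.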
TDP1 cell noCPT = qHTS for Inhibitors of human tyrosyl-DNA phosphodiesterase 1 (TDP1): qHTS in cells in absence of CPT | DT40 Tdp1-/- hTDP1 cells, no CPT, ATP luminescence, 48 h | Potency, µM (titrated, usually from 46.2 µM), for the others: at the highest dose activity change, negative = growth inhibition, actives largely listed as inhibitors | 420,000 compounds, 15% hits | AID 686978, 2013; also: potency is read from the fitted curve at half-maximal effect; % is scaled to controls: 0 for no effect and ±100 for the full control effect; nearly all actives have a fitted effect of over 55% in size
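Luminescent ATP content (CellTiter-Glo) served as the growth readout. Knockout chicken DT40 cells expressing human TDP1 were exposed to compounds without camptothecin for a minimum 48 hr at 37 °C.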
* hit, by the source's call; ? = inconclusive; . = no result shown; [ ] = another dose, or the depositor's remark. Only some compounds are listed: those with a hit (about 19% of all), similar ones and a draw of the others. Unless noted, calls follow the shape of the dose curve; as a rule, active = well fitted curve in the direction sought with a large enough effect; inconclusive = small, poorly fitted or top-dose-only effect, or another doubt; inactive = no such curve, though single readings can be large; an effect the other way counts as inactive or inconclusive.

SMILES | IL1B secr inh | TDP1 inh | HepG2 tox | TGFb inhibitor | TDP1 cell CPT | TDP1 cell noCPT
CCn1c(=O)cc(SCC(=O)N2CCN(C(=O)c3ccco3)CC2)c2ccccc21 | -52* | 2% | -30% | 7% | -23% | ?
O=C(c1c(F)cccc1F)N(C1CCCCC1)C1CCCCC1 | 48 | . | -33% | ? | ? | 18µM*
Cc1cc(C)cc(N=C2NC(=O)/C(=C/c3cccs3)S2)c1 | 9 | 3% | -38% | -15% | ? | 13µM*
O=C(COc1ccccc1-c1ccccc1)N/N=C/c1ccccn1 | 55 | 7% | -10% | -29% | 23µM* | 23µM*
COc1ccc(CCN=C(NS(=O)(=O)c2ccccc2)c2ccccc2)cc1OC | 5 | 0% | -6% | 7% | 14% | -4%
O=C(NCc1ccc(Cl)cc1)c1cnc2sc(N3CCCCCC3)nn2c1=O | . | 8% | 3% | -25% | 15% | -1%
CCC1Oc2ccc(C)cc2N(CC(=O)N2CCN(c3ccccc3OC)CC2)C1=O (centres undefined) | . | 5% | -35% | ? | ? | 16µM*
O=[N+]([O-])c1cc(S(=O)(=O)NC2=NCCCCC2)ccc1NCC1CCCCC1 | -5 | 8% | -36% | ? | 16µM* | ?
O=C(Cn1cc(S(=O)(=O)Cc2ccccc2F)c2ccccc21)NCc1ccccc1Cl | . | 5% | 2% | 0% | ? | ?
Nc1nc2c(ncn2[C@@H]2O[C@H](CNS(=O)(=O)c3cccnc3)[C@@H](O)[C@H]2O)c(=O)[nH]1 | -19 | . | 10% | 6% | 0% | 26%
Oc1ccc(-c2n[nH]c(=S)n2-c2ccc3c(c2)OCCO3)c(O)c1 | -94* | ? | -48% | 14µM* | ? | ?
O=C(CN1CCN(c2ccc(F)cc2)CC1)Nc1ccccc1[N+](=O)[O-] | -15 | 6% | -25% | 0% | -21% | ?
CCC1(c2ccccc2)CN(C)C1=O (centres undefined) | -9 | . | -9% | 16% | 3% | -13%
O=C(NCC1CCCO1)/C(=C/c1ccccc1F)NC(=O)c1ccccc1 (centres undefined) | -8 | . | -1% | 13% | 5% | -4%
Cc1ccccc1CC1(CO)CCCN(C(=O)c2cccc(Cl)c2)C1 (centres undefined) | -11 | 6% | -22% | -8% | -74% | ?
CCCCCCP(=O)(O)c1ccccc1 | 23 | 5% | 4% | 1% | 17% | 4%
O=C(Cn1cc(S(=O)(=O)Cc2ccccc2F)c2ccccc21)N1CCOCC1 | 0 | 4% | -18% | 2% | -12% | -14%
S=C(NCc1ccccn1)NN=Cc1ccccn1 | 94 | . | -12% | -20% | 0.15µM* | 0.15µM*
CC(C)Oc1ccc(C(=O)NC(=S)Nc2ccc(CN3CCOCC3)cc2)cc1 | -27 | 1% | -2% | -24% | ? | 18µM*
CCOC(=O)C1=C(COC(=O)c2ccc([N+](=O)[O-])s2)NC(=O)NC1C (centres undefined) | 42 | -4% | -122% | 11µM* | ? | ?
NCC(=O)N[C@@H](CCCN=C(N)N)C(=O)NCC(=O)N[C@@H](CCC(=O)O)C(=O)N[C@@H](CO)C(=O)O | . | 11% | . | . | . | .
COc1ccc(OCC(=O)NCc2ccc3c(c2)CCN3C(=O)c2ccccc2)cc1 | . | 4% | -32% | -29% | 15µM* | 13µM*
CCc1nc(SCc2cc(=O)c3cc(F)ccc3[nH]2)n[nH]1 | . | 3% | -12% | 1% | -14% | ?
CC[C@]12c3[nH]c4cc(-c5ccco5)ccc4c3CCN1C(=O)[C@@H](CC(=O)NCc1ccc(OC)c(OC)c1)C[C@@H]2C(=O)N1CCN(C(=O)c2ccco2)CC1 | ? | 3%[56.1 µM] | 3% | ? | ? | ?
O=C(NCC(=O)N(Cc1ccccc1)C(C(=O)NCC1CCCO1)c1ccccc1)c1ccco1 (centres undefined) | -17 | . | -6% | -1% | -11% | -30%
SMILES | IL1B secr inh | TDP1 inh | HepG2 tox | TGFb inhibitor | TDP1 cell CPT | TDP1 cell noCPT
COc1cc(/C=N/Nc2nc(Nc3ccccc3)nc(N3CCOCC3)n2)ccc1OC(=O)c1ccco1 | ? | 6% | -32% | 43% | 7.3µM* | 4.1µM*
COc1ccc(CN2CC(=O)N3[C@H]4c5cc(C)ccc5OC[C@@H]4[C@H](c4ccccc4)[C@]3(C)C2=O)cc1 | 0 | 6% | -18% | -1% | ? | 21µM*
N=C1/C(=C\c2ccc(OC(=O)c3ccc(F)cc3)cc2)C(=O)N=C2SC(N3CCOCC3)=NN12 | -6 | 56µM* | -9% | -10% | -8% | -20%
Cc1ccc(-c2cn3c(n2)sc2cc(C(=O)NCc4cccs4)ccc23)cc1 | . | 1% | -7% | 20% | 15µM* | 21µM*
CCOc1cc(C)nc(N2CCC(C(=O)NC3CC3)CC2)n1 | 15 | . | 7% | 5% | 7% | -9%
Cc1cc(C(=O)O)ccc1[C@H](N)C(=O)O | . | -7% | . | . | -2% | -19%
Cc1ccc(Oc2cc(NC(=O)CCCn3nc([N+](=O)[O-])c(Cl)c3C)cc([N+](=O)[O-])c2)cc1 | 38 | 3% | 5% | -2% | 21µM* | 23µM*
Cc1cc(C)c2c(n1)nn1c(C)c(CCC(=O)NCc3ccc(Cl)cc3)c(C)nc21 | . | 3% | -4% | -9% | -26% | ?
